HCMV inh – human cytomegalovirus inhibition; HFF cells, HCMV-luciferase reporter, 72 h; stronger effect = lower value; AID 1259415; hit rate 4.5% among 410,000; activity change, negative = inhibition, % at 57.5 µM; in the data active means activity change below about -60%; inconclusive means no clear call, values can overlap the other calls; inactive means above about -39%
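Cell-based, HFFs, 1000 cells/well, 16 h 37C; cpds in DMSO + HCMV-luc, MOI 1 PFU/cell; 72 h 37C; OneGlo luminescence after 5 min RT; norm. to buffer vs Salinomycin 10uM.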
FMDV inh – antivirals against foot and mouth disease virus | FMDV antiviral cell-based qHTS | Potency, µM (titrated, usually from 57.9 µM), hits mostly inhibitors | hit rate 1.2% among 410,000; calls by dose curve; tested in HEK293T cells; further: read-out not given here; nearly all actives have a fitted effect of over 45% in size
Marburg entry inh – inhibitors of Marburg virus binding or cell entry. Marburg virus pseudotyped entry inhibition, cell reporter. Potency, µM (doses to about 37.8 µM), most hits filed as inhibitors. hit rate 1.8% among 300,000; calls by dose curve; tested in HEK293 cells
HCV inhibitor – blocks hepatitis C virus. Potency, µM (top dose mostly 41.8 µM), most hits filed as inhibitors. Huh7.5.1 HCVcc-Cre infection, luciferase reporter, 44 h. hit rate 3.4% among 340,000. AID 651820; active means well fitted inhibition curve with a large enough effect; inconclusive means small, poorly fitted or top-dose-only effect, or another doubt; inactive means no such curve, though single readings can be large or run the other way
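Reporter virus HCVcc-Cre (~0.5 moi) infects cells exposed to compound; seeding density 1,000 cells/well with 4 h settling beforehand. Luminescence, 15 sec read, taken 44 h post-infection following a 15 min RT substrate incubation.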
LASV entry inh – blocks Lassa virus binding to or entry into cells; Lassa virus pseudotype entry inhibition, cell reporter; hit rate 1.2% among 300,000; Potency, µM (highest dose often 37.9 µM), usual class: inhibitors; calls by dose curve; tested in HEK293 cells; further: nearly all actives have a fitted effect of over 50% in size
SARS PLP yeast – inhibitors of SARS-CoV papain-like protease in yeast | hit rate 0.19% among 330,000 | AID 485353 | S. cerevisiae expressing SARS-CoV PLpro, growth rescue | Potency, µM (series often up to 32.9 µM), hits mostly activators; calls by dose curve; further: nearly all actives have a fitted effect of over 55% in size
Hits are given with their value. Rows were chosen to be rich in hits. Some 8% of all compounds tested hit in one or more screens of this group.

What do the screens show for `COc1ccccc1NS(=O)(=O)c1ccc2oc(SCc3ccc(C#N)cc3)nc2c1`?
HCMV inh: -84; FMDV inh: inconclusive; Marburg entry inh: inconclusive; HCV inhibitor: 11µM; LASV entry inh: inconclusive; SARS PLP yeast: inactive

How did COC(=O)C(c1ccccc1)(c1cn(C)c2ccc(OC)cc12)C(Nc1ccccc1)c1ccccc1 (centres undefined) do in these assays?
HCMV inh: inactive

What do the screens show for `Cc1nc(CC(=O)Nc2nc(C(C)(C)C)cs2)cs1`?
HCMV inh: inactive; FMDV inh: inactive; Marburg entry inh: inconclusive; HCV inhibitor: inactive; LASV entry inh: inconclusive; SARS PLP yeast: inactive

What do the screens show for `CC(=O)c1ccccc1OCCCOc1cccc2cccnc12`?
HCMV inh: -83; FMDV inh: inactive; HCV inhibitor: inconclusive

What do the screens show for `O=C(Nc1nc2c(F)cccc2s1)c1ccc2c(c1)OCCO2`?
HCMV inh: inconclusive; FMDV inh: inactive; LASV entry inh: inconclusive

How did C[C@]12CCC3C(CC[C@@H]4CC(=O)CC[C@]34C)C1CC[C@@H]2O (some centres undefined) do in these assays?
HCMV inh: inactive; FMDV inh: inactive; Marburg entry inh: inconclusive; HCV inhibitor: inactive; LASV entry inh: inactive; SARS PLP yeast: inactive

Results for Cc1ccc(-n2nnnc2SCC(=O)N2CCc3ccccc3C2)c(C)c1 ?
HCMV inh: inactive; FMDV inh: inactive; Marburg entry inh: inactive; HCV inhibitor: 12.6µM; LASV entry inh: inactive; SARS PLP yeast: inactive

How did O=C(Nc1ccc(Oc2ccccc2)cc1)C1CCN(S(=O)(=O)c2ccccc2)CC1 do in these assays?
HCMV inh: -82.4; FMDV inh: inconclusive; Marburg entry inh: inactive; LASV entry inh: inactive

What do the screens show for `CN1CCN(C(c2ccccc2)c2sc3nc(-c4ccco4)nn3c2O)CC1` (centres undefined)?
HCMV inh: inactive; FMDV inh: inactive; LASV entry inh: inactive

Results for Cc1ccc(-n2nnnc2SCC(=O)Nc2ccc(N3CCN(C)CC3)cc2)c(C)c1 ?
HCMV inh: -98.8; FMDV inh: inactive; HCV inhibitor: inactive; SARS PLP yeast: inactive

Results for CCOc1ccccc1NC(=O)c1cc(S(=O)(=O)NCc2ccco2)ccc1F ?
HCMV inh: inactive; FMDV inh: inactive; HCV inhibitor: inactive; SARS PLP yeast: inactive

How did CCOC(=O)c1ccc(NC(=O)CC2C(=O)N(c3cccc(OC)c3)C(=O)N2Cc2cccnc2)cc1 (centres undefined) do in these assays?
HCMV inh: inactive; FMDV inh: inactive; LASV entry inh: inconclusive

Results for COC(=O)CSc1nnc(-c2ccc(OC)c(OC)c2)o1 ?
HCMV inh: inactive; FMDV inh: inactive; Marburg entry inh: inactive; HCV inhibitor: inactive; LASV entry inh: inactive; SARS PLP yeast: inactive

What do the screens show for `OCC1CCCN(c2nc3cc4c(cc3cc2CNCc2cccc(C(F)(F)F)c2)OCO4)C1` (centres undefined)?
FMDV inh: inactive

Results for O=S(=O)(NCCc1csc2nc(-c3ccc(Cl)cc3)nn12)c1cccs1 ?
HCMV inh: inactive; FMDV inh: inactive; LASV entry inh: inactive

What do the screens show for `O=C(Nc1ccc(NC(=O)c2ccco2)cc1)c1ccc2c(c1)OCCO2`?
HCMV inh: -73; FMDV inh: inactive; Marburg entry inh: inactive; HCV inhibitor: inconclusive; LASV entry inh: inactive; SARS PLP yeast: inactive

What do the screens show for `COC(=O)/C=C1\N/C(=N\c2nc(C)cc(C)n2)N(c2ccccc2)C1=O`?
HCMV inh: inactive; FMDV inh: inconclusive; Marburg entry inh: inactive; HCV inhibitor: inactive; LASV entry inh: inactive; SARS PLP yeast: inactive

Results for COc1cccc(C(=O)N(Cc2cc3cc4c(cc3nc2N(C)C)OCO4)CC2CCCO2)c1 (centres undefined) ?
FMDV inh: inactive

Results for COc1ccccc1CN1CCC2(CCC(CNC(=O)c3ccccc3N(C)C)O2)CC1 (centres undefined) ?
FMDV inh: inactive

Results for Cc1nc2ccccc2c2oc(C(=O)Nc3ccc4c(c3)OCCO4)cc12 ?
HCMV inh: inactive; FMDV inh: inactive; HCV inhibitor: 13µM; SARS PLP yeast: inactive

What do the screens show for `Cc1ccc2c(c1)[C@H]1[C@H](CO2)[C@H](c2ccccc2)[C@]2(C)C(=O)Nc3cc(F)c(F)cc3C(=O)N12`?
HCMV inh: -70; FMDV inh: inconclusive; HCV inhibitor: inconclusive; SARS PLP yeast: inactive

Results for COc1ccccc1CN1CCCCC1c1cccnc1 (centres undefined) ?
HCMV inh: -86; FMDV inh: inactive; Marburg entry inh: inactive; HCV inhibitor: inactive; LASV entry inh: inactive; SARS PLP yeast: inactive

What do the screens show for `COc1cc(Cl)c(C)cc1NC(=O)c1cnc(N2CCOCC2)c2ccccc12`?
HCMV inh: inactive; FMDV inh: inactive; LASV entry inh: inconclusive

What do the screens show for `CCSc1nnc(C(C)NC(=O)c2ccc(OC)cc2)n1C` (centres undefined)?
FMDV inh: inactive

Results for COc1ccc(C(=O)OCC(=O)N2CCN(C(=O)c3ccco3)CC2)c(OC)c1OC ?
HCMV inh: -102; FMDV inh: inactive

What do the screens show for `O=C(/C=C\Nc1ccccn1)c1ccc(Cl)cc1`?
HCMV inh: inactive; Marburg entry inh: 6.5µM; HCV inhibitor: inactive; LASV entry inh: inconclusive; SARS PLP yeast: inactive

How did Cc1cc(C)c(NC(=O)CCn2c(=O)c3cccn3c3cccnc32)c(C)c1 do in these assays?
HCMV inh: inactive; FMDV inh: inactive; LASV entry inh: inactive

What do the screens show for `O=C(Nc1cccc(S(=O)(=O)N2CCCC2)c1)C1CCCN1C(=O)c1cccs1` (centres undefined)?
HCMV inh: inactive; FMDV inh: inactive; HCV inhibitor: inconclusive; SARS PLP yeast: inactive

What do the screens show for `CCN(CC(=O)Nc1ccccc1SC)Cc1nc2ccccc2c(=O)[nH]1`?
HCMV inh: inactive; FMDV inh: inactive; Marburg entry inh: inactive; HCV inhibitor: 11.2µM; LASV entry inh: inactive; SARS PLP yeast: inactive

Results for COc1ccc2c(c1)C(=O)N1[C@H]3c4cc(Cl)ccc4OC[C@@H]3[C@H](c3ccccc3)[C@]1(C)C(=O)N2 ?
HCMV inh: -60; FMDV inh: inactive; HCV inhibitor: inconclusive; SARS PLP yeast: inactive

How did CCc1nn(CC(=O)N2CCN(c3cccc(C)c3)C(C)C2)c(=O)c2cc3sccc3n12 (centres undefined) do in these assays?
HCMV inh: inactive; FMDV inh: inactive; Marburg entry inh: inconclusive

How did CCCCCCC(C)n1[nH]c(=O)c2c(C)cc(=O)[nH]c21 (centres undefined) do in these assays?
HCMV inh: -70; FMDV inh: inconclusive; Marburg entry inh: inconclusive; HCV inhibitor: inactive; LASV entry inh: inactive; SARS PLP yeast: inactive
